We go through 40 compounds from PubChem BioAssay AID493201 (National Center for Advancing Translational Sciences (NCATS), 2011).

Each structure is given as a SMILES string. Records with an inconclusive call do not appear. A number with no mark means an inactive call. Active and inactive are the calls of the source. Calls follow the shape of the dose curve; as a rule, active = well fitted activation curve with a large enough effect; inconclusive = small, poorly fitted or top-dose-only effect; inactive = no such curve, though single readings can be large or run the other way.
Potency is read from the fitted curve at half-maximal effect.

This test in a line: qHTS Assay for Identifying a Potential Treatment of Ataxia-Telangiectasia: Secondary assay (no NCS) hit validation.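 Also: phosphorylated KAP1 signal as a proxy for ATM-like kinase activity.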 As to activation: 0% is about no effect. The settings on record: A-T patient fibroblasts, AlphaLISA, no DNA damage added, 90 min; series mostly up to 76.9 µM; activation: at the top concentration. An excerpt: NIH Chemical Genomics Center [NCGC]
NIH Molecular Libraries Probe Centers Network [MLPCN]
Assay Submitter (PI): Wei Zheng and Yosef Shiloh
Ataxia-telangiectasia (A-T) is a devastating and progressive disease for which, there is no cure. Although A-T is a multisystem disease, it is stereotyped characterized by its neurological symptoms such as truncal ataxia, due to cerebellar cortical degeneration of the Purkinje and granule cells. Other symptoms of A-T are telangiectasias (dilated blood vessels), primary immunodeficiency, marked sensitivity to ionizing radiation (IR), chromosomal instability and predisposition to cancer.
The underlying genetic cause of A-T is null mutations in the ATM (A-T mutated) gene. ATM is a nuclear serine/threonine kinase that functions as a master regulator of the cellular responses to double strand breaks (DSBs) in the DNA. Upon activation by DSBs, ATM phosphorylates a plethora of downstream targets, including KAP-1 on […]. KAP-1 phosphorylation occurs shortly in response to DSBs and mediates global chromatin relaxation, which facilitates DSB repair. To screen for small molecules that will compensate for the loss of ATM in cells derived from A-T patients, we monitored KAP-1 phosphorylation as a readout for ATM-like activity using an AlphaLISA assay. This secondary assay omits NCS, which creates double-stranded DNA breaks.
Step,Parameter,Value,Description
1. Cell Plating, 3 ul, 500 cells/well in OPTI-MEM, 1% FBS, 1% Pen/Strep
3. Library compounds, 23 nl, 76.7 - 0.61uM dilution series final concentration
4. Incubation, 60 min, 37C, 5% CO2, 95% humidity
6. Incubation, 30 min, 37C, 5% CO2, 95% humidity
7. Reagent, 1 ul, Premixed detection reagents and lysis buffer
8. Reagent, 1 ul, 0.6% Antifoam A
9. Incubation, 6 hr, 25C, 95% humidity
10. Readout, EnVision, EnVision plate reader. AlphaScreen 1536-well protocol
Cells were plated using medium-binding white solid-bottom tissue culture treated Kalypsys plates. Multidrop dispense of 3 uL of F2112 (hTERT immortalized A-T patient fibroblast cells). Detection reagent and lysis buffer was 3.75nM Rab-a-pKAP1 antibody bound to 75 ng/ul AlphaScreen SA donor bead, 3.75 nM Biot-M-a-KAP1 antibody bound to AlphaLISA protein A acceptor bead, 0.5x protease inhibitor cocktail and 0.25x PerkinElmer lysis buffer. EnVision protocol for 1536-well AlphaScreen read (30ms excitation, 100ms read), about 10 min/plate.
Regarding `COc1ccc(-c2nn(C)c(=O)[nH]2)cc1`, the “activation” value is 15.1%.
Same read-out and setting: the value for `Cc1c(Cc2ccccc2)c(NCCCO)n2c(nc3ccccc32)c1C#N` was 9.57%.
Take `Cc1cccc(NC(=O)/C(C#N)=C/c2ccc(F)cc2)n1`: the Potency is 1.84 µM (active).
Consider `COc1cccc(C(=O)NOCc2ccc(C)cc2)c1OC`, for which the “activation” value was -4.24%.
With `O=C(C(c1ccccc1)c1ccccc1)N1CC[C@@]2(O)CCCC[C@H]2C1`, the “activation” value was 11.9%.
The same measure, in the same setting: the value for `O=C1NC(NS(=O)(=O)c2ccc(Cl)cc2)(C(F)(F)F)C(=O)N1CCc1ccccc1` (stereo not given) was -1.74%; that for `COc1ccc(N2CCN(C(=O)c3cc4cc(Cl)ccc4[nH]3)CC2)cc1` was -8.7%.
Turning to `CCOc1ccccc1CNC(=O)Cn1c(=O)oc2ccccc21`, the Potency was 32.8 µM (active).
Consider `CC1(C)CC2(CCO1)OC(=O)CC2C(=O)Nc1c(Cl)cccc1Cl` (stereo not given), for which the “activation” value was -1.08%.
As to `CCOC(=O)c1[nH]c(COC(=O)c2ccccc2NC(=O)c2ccco2)c(C(=O)OCC)c1C`, the “activation” value was -1.08%.
Turning to `CC1CCCC(C)N1CCCNC(=O)Cn1ncc2c3ccccc3n(C)c2c1=O` (stereo not given), the Potency is 14.6 µM (active).
In the case of `COc1ccc(N(CCC#N)C(=O)/C(C#N)=C\c2cccs2)cc1`, the “activation” value was -4.35%.
Same read-out and setting: the value for `COc1ccc(/C=N/Nc2nc(=O)[nH]nc2C)cc1OC` was -2.15%; that for `C=CS(=O)(=O)c1sc(Cl)c(N2CCOCC2)c1[N+](=O)[O-]` was 7.53%.
On the same count and under the same terms, the same measure for `CCOC(=O)CNS(=O)(=O)Cc1ccccc1`: 0%; for `COc1cccc(CN(C)CC(=O)NCc2ccc(F)cc2)c1OC`: -5.38%; for `COC(=O)CCc1c(C)c(C(=O)c2cc(OC)c(OC)c(OC)c2)c2ccccn12`: 9.68%.
Turning to `COc1cccc(/C=N/NC(=O)c2cc3cc([N+](=O)[O-])ccc3s2)c1O`, the Potency is 46.3 µM (active).
In the case of `Cc1ccnc(NC(=O)c2ccccc2NC(=O)c2ccccc2)c1`, the “activation” value is 3.23%.
On the same count and under the same terms, the same measure for `O=C(c1ccc(F)cc1)N1CCC(c2ccccc2)C1` (stereo not given): -9.68%.
Regarding `CCc1ccc(NC(=O)N[C@H](C(=O)O)C(C)CC)cc1` (stereo not given in full), the “activation” value was -2.54%.
Consider `CC(C)(CO)NC(=O)c1ccc2c(c1)C(=O)c1ccccc1-2`, for which the “activation” value is 0%.
The same measure, in the same setting: the value for `COc1ccc2nc(C)cc(Nc3ccc(C(=O)O)cc3)c2c1` was 21.5%; that for `CC(C)c1ccc(C(C(=O)NC2CCCCC2)N(C(=O)c2ccccn2)c2cccnc2)cc1` (stereo not given) was 2.15%; that for `CN(C)C(=O)c1nc2ccc(Cl)cn2c1CNCc1cccc(OC(F)(F)F)c1` was -11.3%.
For the compound `COc1ccccc1Nc1nc(NCCCN(C)C)nc(N)c1[N+](=O)[O-]`, the Potency is 2.6 µM (active).
As to `CCn1nc(C)c(CNC(=O)c2cc(COc3ccc(F)cc3Cl)on2)c1C`, the “activation” value is 12.2%.
The same measure, in the same setting: the value for `C(=N\Nc1ccccn1)/c1c[nH]c2ccccc12` was -6.45%.
Still for that read-out and setting: the value for `Cc1ccc2c(c1)C(=O)CC(O)(C(F)(F)F)O2` (stereo not given) was -4.3%.
As for `CCOc1ccc(NC2=NCC(=O)N2Cc2cccs2)cc1`, the “activation” value was 2.61%.
For `CSc1nc2ccccc2nc1N(C)S(=O)(=O)c1ccc(C)cc1`, the Potency was 36.8 µM (active).
On the same count and under the same terms, the same measure for `Cc1oc2c(c(C)cc3oc(=O)c(CC(=O)NCC(=O)NCC(=O)O)c(C)c32)c1C`: 3.28 µM (active).
On the same count and under the same terms, the same measure for `COc1ccc(CCn2c(S)nc3ccccc3c2=O)cc1`: 41.2 µM (active).
For the compound `CC(=O)/C(N=Nc1nc2c([nH]1)c(=O)n(C)c(=O)n2C)=C(\C)O`, the “activation” value was 0%.
For `CCC(=O)c1ccc2c(c1)OCCO2`, the “activation” value was -1.74%.
Consider `C=C(C)n1c(=O)n(Cc2ccccc2C)c2ccccc21`, for which the “activation” value is 23.7%.
Same read-out and setting: the value for `COc1ccc(-n2c(=S)[nH]c3ccccc3c2=S)cc1` was -3.23%; that for `Clc1cccc(CN2CCC(Cc3ccccc3)CC2)c1` was 1.74%.
Regarding `CCn1nc(C)c(/C=N/NC(=O)Cn2cncn2)c1C`, the “activation” value was 4.3%.
On the same count and under the same terms, the value for `CN(C)C(=O)CN(C)S(=O)(=O)c1ccc(Cl)cc1` was -2.15%.
